Assay [1] has as its target Tyrosine-protein kinase CSK (Homo sapiens) (UniProt P41240). As to conditions: at 1 µM.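 Further: each value is an averaged inhibition reading.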
In assay [2] the target is T1, Discoidin domain-containing receptor 2 (Homo sapiens) (UniProt Q16832).
T1 sequence (whole entry): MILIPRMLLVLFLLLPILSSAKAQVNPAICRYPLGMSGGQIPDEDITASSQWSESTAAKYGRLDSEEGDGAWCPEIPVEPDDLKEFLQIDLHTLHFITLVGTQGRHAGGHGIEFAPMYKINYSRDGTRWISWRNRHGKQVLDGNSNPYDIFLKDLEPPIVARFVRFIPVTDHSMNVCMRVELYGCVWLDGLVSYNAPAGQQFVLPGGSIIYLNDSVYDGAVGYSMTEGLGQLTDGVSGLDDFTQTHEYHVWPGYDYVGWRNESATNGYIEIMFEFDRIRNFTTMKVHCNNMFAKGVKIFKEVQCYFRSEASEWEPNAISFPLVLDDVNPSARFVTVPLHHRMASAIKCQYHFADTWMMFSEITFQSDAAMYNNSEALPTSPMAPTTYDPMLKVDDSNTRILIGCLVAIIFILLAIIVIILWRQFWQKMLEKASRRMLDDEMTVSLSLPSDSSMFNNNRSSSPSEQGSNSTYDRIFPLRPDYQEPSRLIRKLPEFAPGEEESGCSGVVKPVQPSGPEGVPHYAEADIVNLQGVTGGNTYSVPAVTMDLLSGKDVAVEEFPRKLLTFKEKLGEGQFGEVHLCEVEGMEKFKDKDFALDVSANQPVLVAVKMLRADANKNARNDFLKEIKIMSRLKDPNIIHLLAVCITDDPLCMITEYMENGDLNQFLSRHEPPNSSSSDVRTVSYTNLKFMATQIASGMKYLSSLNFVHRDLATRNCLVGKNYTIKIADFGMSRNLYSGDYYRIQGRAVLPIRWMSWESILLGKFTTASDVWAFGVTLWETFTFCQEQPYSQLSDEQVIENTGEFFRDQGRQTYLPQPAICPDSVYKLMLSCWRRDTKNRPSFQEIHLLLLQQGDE
The note with it: at 0.1 µM.

Assay [3] deals with T1, Discoidin domain-containing receptor 2 (Homo sapiens). As to conditions: at 1 µM.
Assay [4] has as its target Epidermal growth factor receptor (Homo sapiens) (UniProt P00533). The note with it: at 0.1 µM.
Assay [5] shares this target. As to conditions: at 1 µM.
For assay [6], the system named is Epidermal growth factor receptor (Homo sapiens), P00533 [L858R]. As to conditions: at 0.1 µM.
Assay [7] shares this test system. The note with it: at 1 µM.
Assay [8] deals with Epidermal growth factor receptor (Homo sapiens), P00533 [L861Q]. The note with it: at 0.1 µM.
Assay [9] shares this test system. The note with it: at 1 µM.
Assay [10] relates to Epidermal growth factor receptor (Homo sapiens), P00533 [T790M]. As to conditions: at 0.1 µM.

The structures appear in SMILES notation. Several values for one entry are separate records, joined by “and”; a condition that tells them apart may be missing. Equal values may be shown once.

Sequence of Epidermal growth factor receptor (Homo sapiens) (P00533 whole entry): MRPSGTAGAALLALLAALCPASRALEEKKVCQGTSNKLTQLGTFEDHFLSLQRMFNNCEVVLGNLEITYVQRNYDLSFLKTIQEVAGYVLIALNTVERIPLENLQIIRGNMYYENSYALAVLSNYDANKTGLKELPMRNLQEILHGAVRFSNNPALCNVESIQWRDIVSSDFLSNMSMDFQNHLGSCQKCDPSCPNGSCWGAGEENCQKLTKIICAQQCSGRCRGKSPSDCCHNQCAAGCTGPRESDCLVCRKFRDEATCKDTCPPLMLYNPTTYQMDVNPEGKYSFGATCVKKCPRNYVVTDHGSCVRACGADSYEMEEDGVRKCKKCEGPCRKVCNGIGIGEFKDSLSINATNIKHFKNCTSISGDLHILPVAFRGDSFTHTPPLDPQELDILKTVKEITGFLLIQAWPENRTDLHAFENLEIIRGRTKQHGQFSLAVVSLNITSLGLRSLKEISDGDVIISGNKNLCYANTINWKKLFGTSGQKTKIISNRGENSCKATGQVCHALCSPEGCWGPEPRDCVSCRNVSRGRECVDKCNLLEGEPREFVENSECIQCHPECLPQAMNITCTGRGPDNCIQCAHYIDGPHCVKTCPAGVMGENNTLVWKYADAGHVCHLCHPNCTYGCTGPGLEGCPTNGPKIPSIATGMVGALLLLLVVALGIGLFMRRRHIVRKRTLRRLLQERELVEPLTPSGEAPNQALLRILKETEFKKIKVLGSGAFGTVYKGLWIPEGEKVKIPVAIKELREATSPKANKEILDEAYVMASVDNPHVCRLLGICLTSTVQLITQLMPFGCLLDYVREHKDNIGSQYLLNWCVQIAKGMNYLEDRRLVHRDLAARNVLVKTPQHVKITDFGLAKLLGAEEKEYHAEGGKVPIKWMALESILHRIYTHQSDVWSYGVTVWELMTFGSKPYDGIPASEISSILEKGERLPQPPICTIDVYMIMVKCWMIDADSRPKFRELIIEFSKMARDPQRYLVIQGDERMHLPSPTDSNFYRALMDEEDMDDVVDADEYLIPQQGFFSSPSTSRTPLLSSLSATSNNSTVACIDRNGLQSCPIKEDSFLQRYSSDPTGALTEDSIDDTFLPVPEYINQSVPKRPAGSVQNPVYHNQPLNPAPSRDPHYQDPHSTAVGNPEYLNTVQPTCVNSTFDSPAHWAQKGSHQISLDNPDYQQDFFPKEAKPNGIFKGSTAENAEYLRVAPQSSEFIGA
Sequence of Tyrosine-protein kinase CSK (Homo sapiens) (P41240 2-450 limits assumed): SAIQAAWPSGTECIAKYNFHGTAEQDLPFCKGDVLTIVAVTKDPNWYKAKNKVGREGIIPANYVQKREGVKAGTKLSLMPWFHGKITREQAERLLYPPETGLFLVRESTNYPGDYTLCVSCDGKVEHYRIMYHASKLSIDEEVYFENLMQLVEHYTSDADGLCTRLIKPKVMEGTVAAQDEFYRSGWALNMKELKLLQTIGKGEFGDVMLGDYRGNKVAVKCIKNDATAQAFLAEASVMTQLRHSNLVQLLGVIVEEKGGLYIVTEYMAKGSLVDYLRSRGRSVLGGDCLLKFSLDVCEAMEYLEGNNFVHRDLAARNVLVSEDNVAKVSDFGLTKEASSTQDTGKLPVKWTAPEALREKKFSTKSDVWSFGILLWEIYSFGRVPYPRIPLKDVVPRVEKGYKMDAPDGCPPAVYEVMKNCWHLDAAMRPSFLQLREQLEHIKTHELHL
Sequence of Epidermal growth factor receptor (Homo sapiens), P00533 [L858R] (P00533 whole entry L858R): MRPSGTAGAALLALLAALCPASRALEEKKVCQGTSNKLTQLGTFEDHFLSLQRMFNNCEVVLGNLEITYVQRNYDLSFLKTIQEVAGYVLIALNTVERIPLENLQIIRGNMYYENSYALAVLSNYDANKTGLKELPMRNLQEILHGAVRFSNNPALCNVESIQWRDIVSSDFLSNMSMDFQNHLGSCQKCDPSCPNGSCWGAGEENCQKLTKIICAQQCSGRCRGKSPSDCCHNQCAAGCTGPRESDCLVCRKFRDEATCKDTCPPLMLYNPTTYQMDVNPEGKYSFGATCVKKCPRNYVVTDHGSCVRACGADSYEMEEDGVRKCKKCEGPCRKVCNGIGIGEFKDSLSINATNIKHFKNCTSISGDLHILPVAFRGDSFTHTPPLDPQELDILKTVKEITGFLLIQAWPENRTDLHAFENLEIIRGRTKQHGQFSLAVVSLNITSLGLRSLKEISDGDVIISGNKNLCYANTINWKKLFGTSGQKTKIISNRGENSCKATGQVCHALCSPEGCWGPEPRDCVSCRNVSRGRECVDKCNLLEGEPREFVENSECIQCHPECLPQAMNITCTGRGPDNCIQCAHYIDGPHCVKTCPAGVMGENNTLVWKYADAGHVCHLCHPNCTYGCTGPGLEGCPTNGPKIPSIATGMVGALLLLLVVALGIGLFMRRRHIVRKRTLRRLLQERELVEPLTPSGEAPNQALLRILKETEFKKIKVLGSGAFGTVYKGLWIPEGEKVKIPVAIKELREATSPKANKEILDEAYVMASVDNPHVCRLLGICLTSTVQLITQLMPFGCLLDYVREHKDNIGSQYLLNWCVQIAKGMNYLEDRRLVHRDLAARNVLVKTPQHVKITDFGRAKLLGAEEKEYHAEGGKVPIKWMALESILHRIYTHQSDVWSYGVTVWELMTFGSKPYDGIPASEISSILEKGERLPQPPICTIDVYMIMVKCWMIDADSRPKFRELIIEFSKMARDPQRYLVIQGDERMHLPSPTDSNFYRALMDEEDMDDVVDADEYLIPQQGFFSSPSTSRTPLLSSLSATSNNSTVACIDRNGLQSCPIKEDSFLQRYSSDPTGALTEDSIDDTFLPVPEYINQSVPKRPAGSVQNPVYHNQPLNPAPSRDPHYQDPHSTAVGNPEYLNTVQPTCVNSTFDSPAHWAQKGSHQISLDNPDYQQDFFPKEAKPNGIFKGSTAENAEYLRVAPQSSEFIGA
Sequence of Epidermal growth factor receptor (Homo sapiens), P00533 [T790M] (P00533 whole entry T790M): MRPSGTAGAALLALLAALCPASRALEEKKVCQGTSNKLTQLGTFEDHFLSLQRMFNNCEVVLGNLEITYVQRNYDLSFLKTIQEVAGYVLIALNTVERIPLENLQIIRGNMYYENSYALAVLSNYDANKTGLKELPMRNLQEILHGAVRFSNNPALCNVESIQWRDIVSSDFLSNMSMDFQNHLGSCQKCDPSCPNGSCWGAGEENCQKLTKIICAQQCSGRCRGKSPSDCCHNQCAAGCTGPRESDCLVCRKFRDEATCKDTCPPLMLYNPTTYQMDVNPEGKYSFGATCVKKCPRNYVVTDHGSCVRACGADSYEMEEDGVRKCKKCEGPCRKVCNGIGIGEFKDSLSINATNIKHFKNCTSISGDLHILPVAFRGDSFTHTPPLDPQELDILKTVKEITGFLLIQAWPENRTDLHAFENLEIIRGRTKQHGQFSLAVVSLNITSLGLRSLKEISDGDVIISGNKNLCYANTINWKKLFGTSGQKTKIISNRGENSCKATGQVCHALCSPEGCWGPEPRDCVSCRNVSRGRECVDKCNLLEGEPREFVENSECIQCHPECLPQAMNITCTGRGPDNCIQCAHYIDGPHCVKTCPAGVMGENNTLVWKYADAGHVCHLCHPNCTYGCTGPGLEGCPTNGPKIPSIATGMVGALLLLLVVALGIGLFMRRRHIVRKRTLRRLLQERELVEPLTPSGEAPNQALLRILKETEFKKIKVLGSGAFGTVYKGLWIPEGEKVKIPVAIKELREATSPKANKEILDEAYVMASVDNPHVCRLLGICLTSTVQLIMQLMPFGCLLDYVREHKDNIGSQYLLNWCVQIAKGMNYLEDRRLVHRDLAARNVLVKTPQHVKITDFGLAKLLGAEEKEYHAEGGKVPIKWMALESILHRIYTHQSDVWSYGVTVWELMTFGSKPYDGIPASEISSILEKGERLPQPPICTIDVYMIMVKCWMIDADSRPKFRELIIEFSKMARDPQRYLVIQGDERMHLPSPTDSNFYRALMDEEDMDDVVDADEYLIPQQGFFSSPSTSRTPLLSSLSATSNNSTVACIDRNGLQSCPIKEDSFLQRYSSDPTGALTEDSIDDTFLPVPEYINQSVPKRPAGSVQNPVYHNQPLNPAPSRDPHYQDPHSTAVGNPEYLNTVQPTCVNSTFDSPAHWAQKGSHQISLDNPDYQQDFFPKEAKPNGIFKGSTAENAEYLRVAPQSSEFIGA

In the case of `CC1=C(C(=O)Nc2ccc3[nH]nc(C)c3c2)C(c2ccc(C(F)(F)F)cc2)CC(=O)N1` (stereo not given), the inhibition (as a rule, the relative decrease from the control value, in per cent) in [1] worked out at 5.65%; in assay [2] it was 3.33%; in [3], 1.65%; in assay [4] it was 2.76%; in assay [5], 5.52%; in assay [6] it was 4.19%. The inhibition turned out to be 1.96% in assay [7], 1.79% in [8], 1.92% in assay [9] and 2.05% in [10].
With `COc1ccc(-c2nn3ncccc3c2-c2ccnc(Nc3ccc(F)c(F)c3)n2)cc1`, the inhibition in assay [1] was 8.37%; in [2], 4.41%; in assay [3], 34.7%; in [4] it was 1.6%; in assay [5], 9.46%; in [6], 3.72%. Further, the inhibition amounted to 21.4% in assay [7], 3.55% in assay [8], 10.2% in [9] and 3.23% in assay [10].
Consider `Nc1nccc(-c2c(-c3ccc(F)cc3)ncn2C2CCNCC2)n1`, for which the inhibition in [1] was -3.76% and 3.13%; in assay [2], -1.68% and 1.35%; in [3], 0.32%; in assay [4] it was -0.4% and 2.01%; in assay [5], 5.66% and 6.46%; in assay [6], -0.59% and 2.85%. Further, the inhibition in [7] is 6.1% and 10.9%; in assay [8], -3.23% and 1.91%; in assay [9] it was 1.42% and 4.42%; in assay [10], -2.84% and -2.65%.
Consider `CCS(=O)(=O)c1ccc(OC)c(Nc2ncc(-c3cccc(C(C)=O)c3)o2)c1`, for which the inhibition came to 10.1% in [1]; 3.31% in [2]; 17.9% in [3]; 4.92% in [4]; 9.23% in [5]; 5.11% in assay [6]. In addition, the inhibition in assay [7] stood at 16.6%; in [8] it was 5.35%; in assay [9] it was 5.8%; in assay [10], 1.86%.
As to `CNC(=O)c1ncccc1Nc1nc(Nc2cc3c(cc2OC)CCCN3C(=O)CN(C)C)nc2[nH]ccc12`, the inhibition came to 2.18% in assay [1]; 2.33% in [2]; 3.8% in [3]; 1.65% in assay [4]; 7.76% in assay [5]; 4.57% in [6]. The inhibition stood at 22.4% in assay [7], 4.79% in assay [8], 7.78% in assay [9] and 13.2% in [10].
Regarding `COc1ccccc1-c1cc(/C=C2\C(=O)Nc3ncc(Br)cc32)cc(Br)c1O`, the inhibition in assay [1] is 3.65%; in assay [2], 2.75%; in [3], 10.6%; in assay [4], -0.76%; in [5], 2.08%; in assay [6], -0.74%. Further, the inhibition stood at 0.61% in assay [7], 2.99% in assay [8], 4.29% in [9] and 1.88% in assay [10].
Regarding `COc1ccc2ncn(-c3cc(O[C@H](C)c4ccccc4C(F)(F)F)c(C(N)=O)s3)c2c1`, the inhibition is -2.18% in [1]; -0.82% in [2]; -2.22% in assay [3]; 0.37% in assay [4]; 2.93% in [5]; -1.19% in assay [6]. The inhibition in assay [7] is 1.03%; in assay [8], -0.87%; in assay [9], 0.54%; in [10], -1.45%.
As to `COc1cc(N2CCN(C(C)C)CC2)ccc1Nc1nc(Nc2cccc3ncccc23)c2cc[nH]c2n1`, the inhibition is -2.41% in assay [1]; 4.81% in assay [2]; 8.24% in [3]; 1.36% in assay [4]; 2.64% in assay [5]; -1.25% in assay [6]. Further, the inhibition is 3.3% in [7], -0.92% in [8], 0.99% in [9] and -1.02% in [10].
Take `NS(=O)(=O)c1ccc(N/N=C2\C(=O)Nc3cccc(CCc4ccncc4)c32)cc1`: the inhibition in assay [1] was 0.36%; in [2], 1.26%; in assay [3] it was 1.42%; in assay [4], 4.28%; in assay [5], 6.81%; in assay [6] it was -0.53%. Besides, the inhibition in assay [7] was 3.04%; in assay [8] it was -0.31%; in assay [9], 0.15%; in [10] it was 0.27%.
`FC(F)(F)CNc1nccc(-c2cnn3ncccc23)n1`: the inhibition was determined as 0.56% in assay [1]; 1.12% in assay [2]; 0.22% in [3]; 1.39% in assay [4]; 6.21% in [5]; 2.83% in assay [6]. Further, the inhibition was 0.26% in assay [7], 0.58% in assay [8], 0.31% in [9] and -0.49% in assay [10].
For `CC1(C)CC(n2cnc(-c3ccc(F)cc3)c2-c2ccnc(N)n2)CC(C)(C)N1`, the inhibition is -2.23% in assay [1]; 1.3% in assay [2]; -0.87% in assay [3]; 0.38% in [4]; -0.12% in [5]; -1.07% in [6]. For the same compound, the inhibition is 0.2% in assay [7], -0.41% in assay [8], -1% in assay [9] and -0.77% in assay [10].
`O=C1Nc2ccccc2/C1=C1\CCc2cc(O)ccc21`: the inhibition in assay [1] is 4.47%; in assay [2], 2.06%; in [3], 3.76%; in assay [4] it was 0.24%; in assay [5], 1.05%; in [6] it was 1.94%. The inhibition in [7] is 2.87%; in [8], 2.16%; in assay [9] it was -0.57%; in assay [10], 1.76%.
For `Cc1cc(O)cc(C)c1/C=C/c1cncc(C(N)=O)c1`, the inhibition in assay [1] is 25.5%; in assay [2], 2.69%; in assay [3], 9.65%; in assay [4], 6.97%; in [5], 11.2%; in [6], 3.98%. Further, the inhibition is 18.9% in assay [7], 3.84% in assay [8], 5.76% in [9] and 1.27% in assay [10].
As to `CC1=C(C(=O)Nc2ccc3[nH]ncc3c2)C(c2ccc(F)cc2)N=C(c2ccc(C(F)(F)F)nc2)N1` (stereo not given), the inhibition came to 6.65% in [1]; 1.54% in assay [2]; 6.22% in assay [3]; 3.43% in assay [4]; 7.73% in [5]; 4.85% in [6]. Besides, the inhibition in assay [7] came to 6.69%; in assay [8], 2.32%; in [9], 2.72%; in [10], 0.14%.
On to `COC(=O)Nc1nc2cc(Oc3ccc(NC(=O)Nc4ccccc4)cc3)ccc2[nH]1`, for which the inhibition in assay [1] was 1.41%; in assay [2], 77.2%; in [3] it was 81.4%; in assay [4], 0.9%; in [5], -0.33%; in assay [6] it was 0.78%. Further, the inhibition was 4.35% in assay [7], 1.19% in assay [8], 1.08% in [9] and -1.39% in assay [10].
Regarding `CNC(=O)c1cncc(/C=C/c2ccccc2C)c1`, the inhibition stood at 9.89% in assay [1]; 0.33% in [2]; 5.42% in [3]; 1.22% in assay [4]; 3.62% in assay [5]; 4.66% in assay [6]. For the same compound, the inhibition in assay [7] came out at 11.7%; in [8] it was 3.44%; in assay [9], 5.67%; in assay [10] it was 1.07%.

The values above are taken from ChEMBL document CHEMBL1961873, “Compounds: GSK PKIS; Assays: Nanosyn kinase panel” (2012).
